Test results: PubChem BioAssay (Tox21)
Records with an inconclusive call do not appear. The source made the active and inactive calls. The call rests on the fitted dose curve; in most records, active means well fitted cell-killing curve with a large enough effect in the repeat runs (not every such curve was filed as active); inconclusive means weak or mixed curves, or effect the other way; inactive means no such curve, though single readings can be large or run the other way.

Assay: qHTS assay to identify small molecule antagonists of the estrogen related receptor signaling pathway with the pleiotropic PPARgamma coactivator (PGC) from Tox21 10K library - cell viability counter screen (AID 1224840); further: nearly all actives have a fitted effect of over 40% in size
Settings: PGC/ERR reporter cells viability, CellTiter-Fluor, 17.5 h; series mostly up to 92.4 µM; viability change, negative = cytotoxic: at the top concentration
Summary of the method: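 Viability counter screen, PGC/ERR cells: 17.5 h compound exposure at 37 C, CellTiter-Fluor fluorescence endpoint.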
On the % scale 0 is the no-effect control and ±100 the full control effect; potency means the concentration at half of the fitted maximal effect.

Row | Structure (SMILES) | viability change, negative = cytotoxic | Potency
1 | CCc1cc2c(s1)-n1c(C)nnc1CN=C2c1ccccc1Cl | 1.46% [at 42.5 µM] (inactive) | 
2 | CNNC | 0.191% (inactive) | 
3 | COc1cccc2c1cc([N+](=O)[O-])c1c(C(=O)O)cc3c(c12)OCO3 |  | 30.6 µM (active)
4 | CC(N)=S | 15.4% (inactive) | 
5 | CCCSC(=O)N(CCC)CCC | -1.33% (inactive) | 
6 | CCN(Cc1ccc(Cl)nc1)/C(=C/[N+](=O)[O-])NC | 0.58% [at 42.5 µM] (inactive) | 
7 | NC1=NC(=O)C(c2ccccc2)O1 (stereo not drawn) | 3.95% [at 42.5 µM] (inactive) | 
8 | O=C(CCN1CC1)OCC(CO)(COC(=O)CCN1CC1)COC(=O)CCN1CC1 | 9.43% (inactive) | 
9 | CCOC(=O)N(C)C(=O)CSP(=S)(OCC)OCC | 4.9% (inactive) | 
10 | CCCCOC(=O)c1ccccc1N | -25.5% (inactive) | 
11 | COc1cc(OC)nc(NC(=O)NS(=O)(=O)c2ncccc2C(=O)N(C)C)n1 | 9.49% (inactive) | 
12 | COC(=O)C(c1ccccc1)C1CCCCN1 (stereo not drawn) | 0.882% (inactive) | 
13 | ClC(Cl)(Cl)C(Cl)(Cl)Cl | 7.91% (inactive) | 
14 | CCOP(=S)(OCC)SCSP(=S)(OCC)OCC | -5.04% (inactive) | 
15 | CC(=O)Nc1cc([As](=O)(O)O)ccc1O | 6.27% [at 42.5 µM] (inactive) | 
16 | CNC(=O)N(C)c1nc2ccccc2s1 | -6.14% (inactive) | 
17 | COc1cc(OC)nc(Sc2cccc(Cl)c2C(=O)O)n1 | -3.49% (inactive) | 
18 | Nc1cc(Cl)ccc1O | -29% (inactive) | 
19 | CCC(=O)C(CCN(C)C)(c1ccccc1)c1ccccc1 | -15.9% [at 42.5 µM] (inactive) | 

Row | Structure (SMILES) | viability change, negative = cytotoxic | Potency
20 | CN1CCN(C(=O)O[C@H]2c3nccnc3C(=O)N2c2ccc(Cl)cn2)CC1 | 8.37% [at 42.5 µM] (inactive) | 
21 | N#CCCC#N | 7.64% (inactive) | 
22 | CN1CCC(O)(c2ccc(F)cc2)C(C(=O)c2ccc(F)cc2)C1 (stereo not drawn) | 0.137% [at 42.5 µM] (inactive) | 
23 | Fc1cc(Br)ccc1CBr | 0.899% [at 42.5 µM] (inactive) | 
24 | CC(=O)CCc1ccc2c(c1)OCO2 | 2.51% (inactive) | 
25 | CCCCOC(=O)c1ccccc1C(=O)O | 3.27% (inactive) | 
26 | CCC1(c2ccccc2)C(=O)NC(=O)NC1=O | 4.26% (inactive) | 
27 | c1coc(-c2nc3ccccc3[nH]2)c1 | 12% (inactive) | 
28 | N#CC(O)c1ccccc1 (stereo not drawn) | -2.78% (inactive) | 
29 | CC(C(O)c1ccccc1)N(C)C/C=C/c1ccccc1 (stereo not drawn) | 0.0037% [at 42.5 µM] (inactive) | 
30 | COP(N)(=S)Oc1ccccc1C(=O)OC(C)C (stereo not drawn) | 1.26% (inactive) | 
31 | CCCCc1c(C)nc(NCC)[nH]c1=O | 0.0432% (inactive) | 
32 | CC1CN1P(=O)(N1CC1C)N1CC1C (stereo not drawn) | 6.35% (inactive) | 
33 | COc1cc(OC)nc(NC(=O)NS(=O)(=O)c2ncccc2OCC(F)(F)F)n1 | -0.763% (inactive) | 
34 | C1CCC(C2CCCCC2)CC1 | -8.94% (inactive) | 
35 | CCS(=O)(=O)CCSP(=O)(OC)OC | -9.21% (inactive) | 
36 | C#CCN1C(=O)COc2cc(F)c(N3C(=O)C4=C(CCCC4)C3=O)cc21 | -2.96% (inactive) | 
37 | CC1CCCCC1NC(=O)Nc1ccccc1 (stereo not drawn) | -0.907% (inactive) | 
38 | NC(=S)C(N)=S | 7.18% (inactive) | 
